# Reference: PubChem BioAssay (NCATS)
# Records with an inconclusive call do not appear. A call without a number means that no potency is given here. Unmarked numbers belong to inactive results. The source made the active and inactive calls. Unless noted, the call rests on the fitted dose curve; in most records, active means well fitted curve in the direction sought with a large enough effect; inconclusive means small, poorly fitted or top-dose-only effect, or another doubt; inactive means no such curve, though single readings can be large; an effect the other way counts as inactive or inconclusive.
# Columns and labels:
# [1] = molecular target: Calcium and integrin-binding protein 1 (Homo sapiens) (UniProt Q99828); assay: Primary qHTS for Identification of Calcium Integrin Binding Protein 1 (CIB1) Competitor (AID 1508620); further: potency means the concentration at half of the fitted maximal effect;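 on activity change, negative = inhibition: GST tagged CIB1 binding a fluorescein labelled alphaIIb integrin peptide tracer; top concentration of the series differs between compounds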
# Method in brief: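 Fluorescence polarization competition: CIB1-GST (1 uM final) preincubated with compound 15 min at room temperature, then FITC-labeled alphaIIb peptide (100 nM final) added for another 15 min. Polarization read at Ex 480/Em 540.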
# [2] = Primary qHTS for small molecule stabilizers of the endoplasmic reticulum resident proteome: Secreted ER Calcium Modulated Protein (SERCaMP) assay (AID 1508630)
# Method in brief: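 The SH-SY5Y reporter protocol was run at 3 concentrations up to 38.3 uM (primary) or 11 concentrations (follow-up): 16 h compound, 100 nM thapsigargin for 4 h, then extracellular luciferase luminescence.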
# [3] = molecular target: Cytochrome P450 2D6 (Homo sapiens) (UniProt P10635); assay: Cytochrome P450 family 2 subfamily D member 6 (CYP2D6) small molecule antagonists: luciferase biochemical (cell-free) qHTS assay (AID 1645840; active means well fitted curve in the direction sought with a large enough effect in the repeat runs; an effect the other way counts as inactive or inconclusive; further: nearly all actives have a fitted effect of over 55% in size; further: potency means the concentration at half of the fitted maximal effect; on activity change, negative = inhibition: series mostly up to about 57 µM)
# Method in brief: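 P450-Glo CYP2D6 system: proluciferin substrate converted by enzyme to luciferin, read by luminescence proportional to activity. Enzyme-substrate mix with compound 10 min at room temperature, then NADPH regeneration 1 h before detection reagent.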
# [4] = molecular target: Cytochrome P450 2C9 (Homo sapiens) (UniProt P11712); assay: Cytochrome P450 family 2 subfamily C member 9 (CYP2C9) small molecule antagonists: luciferase biochemical (cell-free) qHTS assay (AID 1645842; active means well fitted curve in the direction sought with a large enough effect in the repeat runs; an effect the other way counts as inactive or inconclusive; further: nearly all actives have a fitted effect of over 55% in size; further: potency means the concentration at half of the fitted maximal effect; on activity change, negative = inhibition: series mostly up to about 57 µM)
# Method in brief: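 P450-Glo CYP2C9 system: proluciferin substrate with enzyme in mix containing 0.4% BSA, 10 min at room temperature, then NADPH regeneration solution added and incubated 1 h at 37C. Detection reagent stopped reaction; luminescence read after 20 min as RLU.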
# Calcium and integrin-binding protein 1 (Homo sapiens), sequence (Q99828 whole entry, looked up): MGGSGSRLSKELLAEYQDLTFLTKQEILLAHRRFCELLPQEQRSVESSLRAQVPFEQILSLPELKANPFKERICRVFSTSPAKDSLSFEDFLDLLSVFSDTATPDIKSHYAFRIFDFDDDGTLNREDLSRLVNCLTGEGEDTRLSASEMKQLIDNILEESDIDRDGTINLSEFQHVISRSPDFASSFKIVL
# Cytochrome P450 2D6 (Homo sapiens), sequence (P10635 whole entry, looked up): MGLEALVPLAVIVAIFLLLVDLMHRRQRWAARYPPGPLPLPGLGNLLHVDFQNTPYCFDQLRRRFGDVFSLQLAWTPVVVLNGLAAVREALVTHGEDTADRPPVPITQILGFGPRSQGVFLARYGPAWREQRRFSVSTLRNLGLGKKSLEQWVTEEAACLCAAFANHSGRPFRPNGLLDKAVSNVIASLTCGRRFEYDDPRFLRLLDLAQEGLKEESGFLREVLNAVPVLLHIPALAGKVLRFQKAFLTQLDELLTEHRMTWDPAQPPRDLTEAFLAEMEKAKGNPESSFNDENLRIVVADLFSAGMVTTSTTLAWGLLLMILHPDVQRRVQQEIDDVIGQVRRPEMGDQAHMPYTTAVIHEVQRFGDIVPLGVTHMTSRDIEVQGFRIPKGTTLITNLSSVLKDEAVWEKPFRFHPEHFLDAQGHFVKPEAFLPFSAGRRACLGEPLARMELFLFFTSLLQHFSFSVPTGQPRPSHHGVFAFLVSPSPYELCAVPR
# Cytochrome P450 2C9 (Homo sapiens), sequence (P11712 whole entry, looked up): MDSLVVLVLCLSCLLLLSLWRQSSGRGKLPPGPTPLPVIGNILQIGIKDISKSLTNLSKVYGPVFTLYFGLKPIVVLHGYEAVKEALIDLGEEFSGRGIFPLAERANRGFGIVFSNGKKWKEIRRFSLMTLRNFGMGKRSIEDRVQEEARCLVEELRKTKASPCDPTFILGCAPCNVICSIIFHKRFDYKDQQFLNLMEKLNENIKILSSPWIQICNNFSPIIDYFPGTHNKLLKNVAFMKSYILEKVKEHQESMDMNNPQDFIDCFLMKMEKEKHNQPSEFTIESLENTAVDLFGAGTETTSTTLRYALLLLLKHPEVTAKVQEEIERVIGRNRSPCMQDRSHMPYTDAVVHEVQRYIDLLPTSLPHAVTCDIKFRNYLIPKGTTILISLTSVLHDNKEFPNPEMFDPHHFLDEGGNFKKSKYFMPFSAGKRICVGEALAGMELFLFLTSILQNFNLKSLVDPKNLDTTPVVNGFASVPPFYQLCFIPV
smiles,measurement,setting,value
C[C@]12C=CC(=O)N[C@@H]1CC[C@H]1[C@H]3CC[C@@H](C(=O)Nc4cc(C(F)(F)F)ccc4C(F)(F)F)[C@@]3(C)CC[C@@H]12,Potency,[1],inactive
same,outcome,[2],inactive
O=C(NC1CC1)c1cccc(-c2ccc3c(NC(=O)C4CC4)n[nH]c3c2)c1,Potency,[1],inactive
same,outcome,[2],inactive
O=C(C=CC#Cc1cccc(NS(=O)(=O)c2ccccc2)c1)NO,Potency,[1],inactive
same,outcome,[2],inactive
C[C@@H]1[C@H](C)CC[C@]2(C(=O)O)CC[C@]3(C)C(=CC[C@@H]4[C@@]5(C)C[C@@H](O)[C@H](O)[C@@](C)(CO)[C@H]5CC[C@]43C)[C@@H]12,Potency,[1],inactive
same,outcome,[2],inactive
Cc1ccc([N+](=O)[O-])cc1S(=O)(=O)N(C)N=Cc1cnc2ccc(Br)cn12,Potency,[1],inactive
same,outcome,[2],inactive
CC(C)N1[N]C(=C2C=c3cc(O)ccc3=N2)c2c(N)ncnc21,Potency,[1],inactive
same,outcome,[2],inactive
Cn1cc(-c2cnn3c(N)c(Br)c([C@H]4CCCNC4)nc23)cn1,Potency,[1],inactive
same,outcome,[2],inactive
C[C@H](NCc1ccc(OCc2cccc(F)c2)cc1)C(N)=O,Potency,[1],inactive
same,outcome,[2],inactive
COC1=C2C[C@@H](C)C[C@H](OC)[C@@H](O)[C@@H](C)C=C(C)[C@H](OC(N)=O)[C@@H](OC)C=CC=C(C)C(=O)NC(=CC1=O)C2=O,Potency,[1],inactive
same,outcome,[2],inactive
CCN(CC)Cc1ccc2cc(COC(=O)Nc3ccc(C(=O)NO)cc3)ccc2c1,Potency,[1],inactive
same,outcome,[2],inactive
CC(C)(O)CC[C@@H](O)[C@](C)(O)[C@H]1CC[C@@]2(O)C3=CC(=O)[C@@H]4C[C@@H](O)[C@@H](O)C[C@]4(C)[C@@H]3CC[C@]12C,Potency,[1],inactive
same,outcome,[2],inactive
CCc1cc(C(C)=NOCc2ccc(C3CCCCC3)c(C(F)(F)F)c2)ccc1CN1CC(C(=O)O)C1,Potency,[1],inactive
same,outcome,[2],inactive
O=C1c2c(O)cccc2[C@@H]([C@@H]2O[C@H](CO)[C@@H](O)[C@H](O)[C@H]2O)c2cc(CO)cc(O)c21,Potency,[1],inactive
same,outcome,[2],inactive
CC(=O)C1=C(O)C=C2Oc3c(C(C)=O)c(O)c(C)c(O)c3C2(C)C1=O (stereo not drawn),Potency,[1],inactive
same,outcome,[2],inactive
O=C(NNC(=O)c1ccc(CNS(=O)(=O)c2ccc(F)c(Cl)c2)cc1)c1ccccc1,Potency,[1],inactive
same,outcome,[2],inactive
CC(=O)N[C@@H]1[C@H](O[C@@H]2c3ccc(c(Cl)c3)Oc3cc4cc(c3O[C@H]3O[C@H](CO)[C@@H](O)[C@H](O)[C@H]3NC(=O)CCCCCCCC(C)C)Oc3ccc(cc3Cl)C[C@H]3NC(=O)[C@H](N)c5ccc(O)c(c5)Oc5cc(O)cc(c5)[C@H](NC3=O)C(=O)N[C@H]4C(=O)N[C@H]3C(=O)N[C@@H]2C(=O)N[C@@H](C(=O)O)c2cc(O)cc(O[C@H]4O[C@H](CO)[C@@H](O)[C@H](O)[C@H]4O)c2-c2cc3ccc2O)O[C@H](CO)[C@@H](O)[C@@H]1O,Potency,[1],inactive
same,outcome,[2],inactive
CCN1CCN(C(=O)N[C@H](C(=O)N[C@@H]2C(=O)N3C(C(=O)O)=C(CSc4nnnn4C)CS[C@@H]23)c2ccc(O)cc2)C(=O)C1=O,"activity change, negative = inhibition",[1],-3.53% [at 12.4 µM]
same,outcome,[2],inactive
Nc1ncn([C@@H]2O[C@H](CO)[C@@H](O)[C@@H]2O)c(=O)n1,Potency,[1],inactive
same,outcome,[2],inactive
CC(=O)OCC(=O)[C@@]12N=C(C)O[C@H]1C[C@H]1[C@@H]3CCC4=CC(=O)C=C[C@]4(C)[C@@H]3[C@@H](O)C[C@@]12C,Potency,[1],inactive
same,outcome,[2],inactive
CCNC(=O)Nc1ccc(-c2nc3c(c(N4CCOC[C@H]4C)n2)CCN(C2COC2)C3)cc1,Potency,[1],inactive
same,outcome,[2],inactive
C=C1C(=CC=C2CCC[C@]3(C)[C@@H]([C@H](C)CCCC(C)(C)O)CC[C@@H]23)C[C@@H](O)C[C@@H]1O,Potency,[1],inactive
same,outcome,[2],inactive
NC(=O)N1CCC(CC(=O)N2CCC([C@H]3c4ncc(Br)cc4CCc4cc(Cl)cc(Br)c43)CC2)CC1,Potency,[1],inactive
same,outcome,[2],inactive
C#C[C@]1(O)CC[C@@H]2[C@@H]3CCc4cc(O)ccc4[C@H]3CC[C@@]21C,Potency,[1],inactive
same,outcome,[2],inactive
O=C1NC(=O)[C@@H](c2cn3c4c(cccc24)CCC3)[C@H]1c1c[nH]c2ccccc12,Potency,[1],inactive
same,outcome,[2],inactive
C=C1C(=O)O[C@H]2[C@@H]1CCC(C)=CCC[C@@]1(C)O[C@@H]21,Potency,[1],inactive
same,outcome,[2],inactive
O=C(C=CC=Cc1ccc2c(c1)OCO2)N1CCCCC1,Potency,[1],inactive
same,outcome,[2],inactive
C[C@@]12C[C@@]3(O)O[C@@H](O1)[C@]1(COC(=O)c4ccccc4)[C@@H]3C[C@@]12O[C@@H]1O[C@H](CO)[C@@H](O)[C@H](O)[C@@H]1O,Potency,[1],inactive
same,outcome,[2],inactive
CC(=CC(=O)Nc1ccccc1C(=O)O)c1ccc2ccccc2c1,Potency,[1],inactive
same,outcome,[2],inactive
C[C@@H](Cc1cc2c(c(C(N)=O)c1)N(CCCO)CC2)NCCOc1ccccc1OCC(F)(F)F,Potency,[1],inactive
same,outcome,[2],inactive
O=C(NCc1ccccc1)[C@H](Cc1ccccc1)NC(=O)[C@@H]1O[C@@H]1C(=O)NCCc1ccc(O)cc1,Potency,[1],inactive
same,outcome,[2],inactive
CC(C)(C)[C@H](NC(=O)c1ccc(N)c(Cl)c1)C(=O)N1CCC[C@@H]1C(=O)N[C@H](C#N)CC(=O)O,"activity change, negative = inhibition",[1],-8.66% [at 6.45 µM]
same,"activity change, negative = inhibition",[2],176% [at 3.88 µM]
N#Cc1c(NC(=O)c2cccc3ccccc23)sc2c1CCCC2,Potency,[1],inactive
same,outcome,[2],inactive
CCOC(=O)N1CCN([N+]([O-])=NOc2ccc([N+](=O)[O-])cc2C#N)CC1,Potency,[1],inactive
same,Potency,[3],inactive
COc1cccc2c1C(=O)c1c(O)c3c(c(O)c1C2=O)C[C@@](O)(C(C)=O)C[C@H]3O[C@H]1C[C@H](N)[C@H](O)[C@H](C)O1,outcome,[2],inactive
CC1(C)CC(O)CC(C)(C)N1[O],outcome,[2],inactive
CC(=O)O[C@]1(C(C)=O)CC[C@H]2[C@@H]3C=C(C)C4=CC(=O)CC[C@]4(C)[C@@H]3CC[C@@]21C,outcome,[2],inactive
Cc1noc(-c2ccc(CSCCC(=O)O)cc2)c1NC(=O)OC(C)c1ccccc1Cl (stereo not drawn),Potency,[1],inactive
same,outcome,[2],inactive
same,Potency,[3],inactive
same,Potency,[4],12 µM (active)
CCc1cnn2c(NCc3ccc[n+]([O-])c3)cc(N3CCCC[C@@H]3CCO)nc12,Potency,[1],inactive
same,outcome,[2],inactive
C#Cc1cccc(Nc2ncnc3cc(OCCOC)c(OCCO)cc23)c1,Potency,[1],inactive
same,outcome,[2],inactive
same,Potency,[3],8.49 µM (active)
CN1CCc2c(c3ccccc3n2Cc2ccc(C(=O)NO)cc2)C1,Potency,[1],inactive
same,outcome,[2],inactive
same,Potency,[3],7.56 µM (active)
same,Potency,[4],inactive
CC(=O)[C@]1(O)Cc2c(O)c3c(c(O)c2[C@@H](O[C@H]2C[C@H](N)[C@@H](O)[C@H](C)O2)C1)C(=O)c1ccccc1C3=O,Potency,[1],24.1 µM (active)
same,outcome,[2],inactive
C=C[C@@H]1CN2CCC1C[C@H]2[C@H](O)c1ccnc2ccc(OC)cc12 (stereo partly drawn),outcome,[2],inactive
COc1cc(C)c(C=CC(C)=CC=CC(C)=CC(=O)O)c(C)c1C,Potency,[1],inactive
same,outcome,[2],inactive
same,Potency,[3],inactive
same,Potency,[4],23.9 µM (active)
CCc1c(O)cc(O)c(C(=O)c2ccc(OCCN3CCOCC3)c(OC)c2)c1CC(=O)N(CCOC)CCOC,Potency,[1],inactive
same,outcome,[2],inactive
same,Potency,[3],inactive
c1cncc(CN2CCC(n3ncc4c(N5CCOCC5)nc(-c5ccc6[nH]ccc6c5)nc43)CC2)c1,Potency,[1],inactive
same,outcome,[2],inactive
same,Potency,[4],1.9 µM (active)
CC(O)(C#Cc1ccc2c(c1)N(c1nc(N)ncc1Cl)CC2)c1nccs1 (stereo not drawn),Potency,[1],inactive
same,outcome,[2],inactive
same,Potency,[3],9.52 µM (active)
same,Potency,[4],1.07 µM (active)
CC(=O)N1CCN(c2ccc(OCc3nn(C)c(C)c3-c3cccc4c(CCCOc5cccc6ccccc56)c(C(=O)O)n(Cc5cccnc5)c34)cc2)CC1,outcome,[2],inactive
COc1ccc(Nc2cc(-c3cnc(N)nc3)nc(N3CCOCC3)n2)cn1,Potency,[1],inactive
same,outcome,[2],inactive
same,Potency,[3],inactive
same,Potency,[4],8.49 µM (active)
CN(C)CC(=O)N1CCC(c2ccc(NC(=O)c3ncc(C#N)[nH]3)c(C3=CCCCC3)c2)CC1,Potency,[1],inactive
same,outcome,[2],inactive
same,Potency,[3],inactive
same,Potency,[4],inactive
CS[C@H]1SC[C@@H]2C(=O)N(C)[C@H](C(C)C)C(=O)OC[C@H](NC(=O)c3cnc4ccccc4n3)C(=O)N[C@H](C)C(=O)N(C)[C@@H]1C(=O)N(C)[C@H](C(C)C)C(=O)OC[C@H](NC(=O)c1cnc3ccccc3n1)C(=O)N[C@H](C)C(=O)N2C,Potency,[1],inactive
same,outcome,[2],inactive
N#Cc1ccc(COC[C@H]2O[C@@H](n3c(NCc4ccc(Cl)c(Cl)c4)nc4c(N)ncnc43)[C@@H](O)[C@@H]2O)cc1,Potency,[1],inactive
same,outcome,[2],inactive
CS(=O)(=O)N1CCc2c(-c3cnc(N)nc3)nc(N3CCOCC3)nc21,Potency,[1],inactive
same,outcome,[2],inactive
same,Potency,[3],inactive
CC(C)n1cnc2c(NCCc3ccc(O)cc3)nc(-c3csc4ccccc34)nc21,Potency,[1],inactive
same,outcome,[2],inactive
same,Potency,[4],2.68 µM (active)
COc1ccc(CCC(=O)c2c(O)cc(O[C@@H]3O[C@H](CO)[C@@H](O)[C@H](O)[C@@H]3O[C@@H]3O[C@@H](C)[C@H](O)[C@@H](O)[C@@H]3O)cc2O)cc1O,outcome,[2],inactive
C[C@]12CC[C@@H]3c4ccc(O)cc4CC[C@H]3[C@H]1CC[C@H]2O,outcome,[2],inactive
COC(=O)[C@@H]1[C@H]2C[C@@H]3c4[nH]c5ccccc5c4CCN3C[C@@H]2CC[C@@H]1O,outcome,[2],inactive
CCCCCN=C(N)NN=Cc1c[nH]c2ccc(OC)cc12,Potency,[1],inactive
same,outcome,[2],inactive
O=C(Nc1cc2cc[nH]c2cn1)c1ccccc1,Potency,[1],inactive
same,outcome,[2],inactive
same,Potency,[3],13.5 µM (active)
same,Potency,[4],4.77 µM (active)
CCCCCCCCCCCCCCCC(=O)OC[C@@H](NC(=O)C(Cl)Cl)[C@H](O)c1ccc([N+](=O)[O-])cc1,Potency,[1],inactive
same,Potency,[3],inactive
same,Potency,[4],3.01 µM (active)
CC(C)(N)c1ccc(-c2nc3ccccc3nc2-c2ccccc2)cc1,Potency,[1],inactive
same,outcome,[2],inactive
same,Potency,[3],15.1 µM (active)
same,Potency,[4],13.5 µM (active)
CON=C(C(=O)N[C@@H]1C(=O)N2C(C(=O)O)=C(CSC(=O)c3ccco3)CS[C@H]12)c1csc(N)n1,Potency,[1],inactive
same,outcome,[2],inactive
C[C@H](CCC(=O)O)[C@H]1CC[C@H]2[C@@H]3[C@H](O)C[C@@H]4C[C@H](O)CC[C@]4(C)[C@@H]3CC[C@]12C,Potency,[1],inactive
same,outcome,[2],inactive
